# Compounds with a hit are over-represented: about 21% of the library has one in this group of screens.
# Shiga inhibitor – Shiga toxin inhibition; AID 2315; Vero cells, Shiga toxin protein synthesis inhibition reporter; 9.2% of 290,000 active; inhibition, % at 38.7 µM; in the data active means inhibition mostly above about 28%, no sharp cut-off; inactive means mostly below about 43%; further: 0% is about no effect
# NS1 function inh – inhibitors of influenza NS1 protein function. Potency, µM (doses to about 46.1 µM), inactives show top-dose activity, positive = more growth. 0.4% of 270,000 active; calls by dose curve; further: potency means the concentration at half of the fitted maximal effect; actives are rising curves; nearly all actives have a fitted effect of over 50% in size
#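 Recovery from NS1-induced slow growth read by OD600 in budding yeast switched to galactose assay medium (pH 6.0, -URA) at 1:100 dilution. Compound 23 nl per well; the matching strain lacking NS1 serves as control.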
# FBPA Giardia inh – blocks Giardia fructose-bisphosphate aldolase activity. purified Giardia FBPA. Potency, µM (titrated, usually from 59.6 µM), without a hit: at the highest dose activity, negative = inhibition, usual class: inhibitors. 0.71% of 290,000 active; further: potency means the concentration at half of the fitted maximal effect; on the % scale 0 is the no-effect control and ±100 the full control effect; nearly all actives have a fitted effect of over 55% in size
# Target sequence (A8B2U2 whole entry, looked up): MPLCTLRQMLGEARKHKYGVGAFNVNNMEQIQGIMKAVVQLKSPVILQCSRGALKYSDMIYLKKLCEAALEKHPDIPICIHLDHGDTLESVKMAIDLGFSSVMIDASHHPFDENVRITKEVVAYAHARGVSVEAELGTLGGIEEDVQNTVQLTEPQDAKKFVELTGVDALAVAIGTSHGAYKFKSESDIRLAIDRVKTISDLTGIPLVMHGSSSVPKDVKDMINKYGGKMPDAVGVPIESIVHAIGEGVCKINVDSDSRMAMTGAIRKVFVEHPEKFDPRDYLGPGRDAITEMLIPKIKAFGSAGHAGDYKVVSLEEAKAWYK
#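 40 nM FBPA preincubated 10 min at RT with compound (up to 57.5 uM final), then substrate plus GAPDH/TPI/NAD/arsenate coupling and diaphorase/resazurin added. Fluorescence read after 20 min at RT, 525/598 nm.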
# Pf growth 96h – P. falciparum growth inhibition at 96 hours; P. falciparum luciferase reporter growth, 96 h; Potency, µM (doses to about 28.7 µM), for the others: at the top dose activity change, negative = inhibition, most hits filed as inhibitors; 6.9% of 320,000 active; AID 504834; further: potency means the concentration at half of the fitted maximal effect; on the % scale 0 is the no-effect control and ±100 the full control effect
#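 Readout is luminescence from an integrated firefly luciferase in P. falciparum. Red cells, 2% hematocrit and 0.05% parasitemia final, were cultured with compound through two parasite generations (96 hours) at 37 C, 5% CO2.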
# Pf growth 48h – inhibits P. falciparum growth in the first generation, 48 h; P. falciparum luciferase growth in erythrocytes, 48 h; AID 504832; Potency, µM (doses to about 28.7 µM), inactives show at the highest dose activity change, negative = inhibition, most hits filed as inhibitors; 5.9% of 310,000 active; further: potency means the concentration at half of the fitted maximal effect; on the % scale 0 is the no-effect control and ±100 the full control effect
#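 Erythrocytes infected with P. falciparum carrying an integrated firefly luciferase reporter (2% hematocrit, 0.1% parasitemia final) were exposed to compounds in RPMI 1640 with 0.5% Albumax at 37 C, 5% CO2. Growth inhibition was scored as reduced luminescence.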
# Cycloheximide cs – counter-screen hit for Shiga toxin inhibitors, cycloheximide; AID 2314; 12% of 300,000 active; max response, %; cell reporter, cycloheximide protein synthesis inhibition counterscreen; in the data active means max response mostly above about 13%, no sharp cut-off; inactive means mostly below about 14%; further: read at 38.3 µM for the half of the compounds with a filed dose; 0% is about no effect
# Active calls of the source: *; u = inconclusive; x = no result given; + = active, no number; [ ] = remark or other dose. Unless noted, the call rests on the fitted dose curve; in most records, active means well fitted curve in the direction sought with a large enough effect; inconclusive means small, poorly fitted or top-dose-only effect, or another doubt; inactive means no such curve, though single readings can be large; an effect the other way counts as inactive or inconclusive.
SMILES,Shiga inhibitor,NS1 function inh,FBPA Giardia inh,Pf growth 96h,Pf growth 48h,Cycloheximide cs
CC/C(=N\NC(=S)Nc1cccc(C)c1)c1ccccc1,30.5,-59.9%,3.4%,u,9.28µM*,16.7
CCN(CC)C(=O)c1ccc(NC(=O)c2cccc(S(=O)(=O)N3CCN(C)CC3)c2)cc1,-6.5,1.6%,x,u,u,6.3
COc1ccc(S(=O)(=O)N2CCCCCC2)cc1N(C)S(=O)(=O)c1ccc(C)cc1,1.6,29.5%,5.5%,10.4µM*,-18.7%,-2.9
CCOC(=O)c1c(NC(=O)COc2ccccc2C#N)sc2c1CC(C)(C)NC2(C)C,-11.6,-1.0%,x,5.22µM*,11.7µM*,-3.4
C=CC[n+]1c(-c2ccc(OC)c(OC)c2)csc1NNC(=O)Nc1ccccc1,-17.4,1.7%,-6.0%,9.28µM*,7.38µM*,-1.8
Cc1ccsc1/C=N/NC(=O)c1sccc1C,94.7*,-11.6%,-0.6%,107.5%,67.9%,53.5*
CCc1nc(-c2ccccc2)c2ccccn12,20.2,x,4.46µM*,-1.6%,17.6%,12.7
O=C(c1ccco1)N1CCN(C(=O)c2cc(-c3ccccc3)nc3ccccc23)CC1,12.9,-0.9%,2.8%,87.4%,-17.9%,19.4*
CCOC(=O)c1cc(-c2ccco2)nc2c1c(C)nn2-c1ccccc1,-7.2,-3.6%,-0.6%,13.7%,9.28µM*,-2.0
Cc1ccc(OCC(=O)OCc2nc3scc(-c4ccccc4)c3c(=O)[nH]2)cc1C,x,x,x,3.0%,2.9%,x
COc1ccc(CNC(=O)CN(C(=O)CCC(=O)Nc2nccs2)c2ccccc2C)cc1,-8.1,4.2%,x,7.3%,u,-5.0
CCN1C(=O)[C@H]2[C@H]3[C@H](O)[C@H](O)C/C(=N/O[C@@H](C)c4cn([C@H]5COC[C@H]5O)nn4)[C@@H]3CC[C@@H]2C1=O,x,x,-4.3%[12.9 µM],x,x,x
O=C1NC(=Nc2ccc3ccccc3c2)S/C1=C/c1ccco1,26.0,x,-8.2%,-14.3%[5.75 µM],0.0%,18.0
O=C(CN1CCN(C(=O)c2ccco2)CC1)Nc1cccc([N+](=O)[O-])c1,-20.6,-0.7%,-1.5%,129.1%,14.7%,-4.5
COc1ccc(OCC(=O)N/N=C(\CCC(=O)O)c2cccs2)cc1,-2.3,x,2.7%,32.1%,21.8%,-2.3
COc1ccc2[nH]c(N=Nc3ccccc3C)c(O)c2c1,+,3.3%,-0.4%,-29.3%,82.8%,16.2
O=C(Nc1ccc(S(=O)(=O)N2CCCCC2)cc1)C1CCCO1 (centres undefined),18.7,-7.8%,2.0%,24.0%,-5.2%,-1.6
CC(=O)NC1(C(F)(F)F)N=C2SCCN2C1=O (centres undefined),-9.1,0.7%,-9.1%,28.1%,x,-4.5
CCCCCN(C(=O)CSc1n[nH]c(-c2ccc(C)cc2)n1)c1c(N)n(CCCC)c(=O)[nH]c1=O,x,x,x,u,-14.7%,x
COC(=O)/C(C#N)=C/N(C)C,16.7,-4.5%,-1.4%,46.0%,2.33µM*,-0.9
Cc1cc(C)c2c(N)c(C(=O)NNC(=O)c3ccccc3)sc2n1,93.3*,-2.3%,-15.2%,u,134.5%,45.1*
CCOc1cc(Br)ccc1S(=O)(=O)N1CC(C)OC(C)C1 (centres undefined),-29.8,-84.8%,0.5%,x,u,-5.8
CCOC(=O)c1c(NC(=O)Cc2ccccc2)sc2c1CC(C)(C)NC2(C)C,15.3,14.7%,7.3%,0.928µM*,u,-2.0
O=[N+]([O-])c1nn(-c2cccc(Cl)c2)n(O)c1=NCc1cccnc1,13.5,-18.0%,-3.2%,-16.5%,8.4%,22.6*
CCOC(=O)c1ccc2c(c1)[n+](CC)c(C)n2-c1ccccc1,-10.2,2.2%,2.1%,u,u,-4.7
SMILES,Shiga inhibitor,NS1 function inh,FBPA Giardia inh,Pf growth 96h,Pf growth 48h,Cycloheximide cs
COc1ccc(/C=C2\CCCC(C(=O)C(F)(F)F)=C2O)cc1OC,76.2,x,u,u,0.0%,19.5*
O=C(NCC1OCCCN1S(=O)(=O)c1cc(F)ccc1F)C(=O)NC1CCCCCC1 (centres undefined),6.1,x,-1.5%,-16.7%,5.2%,14.7*
O=C1c2ccccc2C(=O)c2ccccc21,x,x,3.6%,15.1µM*,u,x
O=C1C2CCCN2C(c2ccncc2)N1c1ccc(Cl)c(Cl)c1 (centres undefined),-13.1,-1.6%,2.3%,0.828µM*,13.1µM*,-2.3
O=C(COc1cccc2ccccc12)N1c2ccccc2CCc2ccccc21,-21.2,-13.0%,-5.0%,u,10.4µM*,-2.3
O=C1C=Cc2ccccc2C1=O,23.1,20.0%,3.54µM*,u,u,15.9
CCOC(=O)CCNC(=O)N1CCCC(N(C)CCc2ccccc2)C1 (centres undefined),-1.5,5.9%,4.7%,-11.0%,13.2%,0.4
COc1ccc(CCNC2=C(Cl)C(=O)N(CCc3ccc(OC)c(OC)c3)C2=O)cc1OC,-7.8,3.9%,2.6%,u,x,15.4
COC(=O)C/C=C\[C@@H](C)[C@@H](/C=N\OCC[C@@H]1C=C[C@H](OC(C)=O)[C@H](COC(C)=O)O1)OC,x,x,1.3%[12.9 µM],x,x,x
Cc1cccc(NC(=O)c2ccc(NC(C)c3ccccc3)c([N+](=O)[O-])c2)n1 (centres undefined),19.0,3.3%,-13.8%,-2.1%,9.28µM*,16.1
COc1cc(C)c(CNCCc2c[nH]c3ccccc23)cc1C,-4.5,-3.1%,u,28.5%,u,-3.4
O=C1C2CCCN2C(c2cccnc2)N1c1ccc(Cl)c(Cl)c1 (centres undefined),-4.7,-60.3%,-2.5%,134.4%,u,-1.5
COc1ccc(S(=O)(=O)N(CC(=O)Nc2ccc(S(=O)(=O)N3CCOCC3)cc2)Cc2ccc(F)cc2)cc1,-8.7,16.0%,-3.8%,u,14.7µM*,-2.2
O=C(O)CCNC(=O)CCCn1nnc2ccccc2c1=O,-1.3,3.2%,4.4%,-11.7%,-4.5%,-1.4
O[C@H](CN1CCN(c2cccc(Cl)c2)CC1)C(c1ccccc1)c1ccccc1,x,x,2.8%,x,x,x
Cc1ccc(-c2nn(CCC(=O)O)cc2/C=C\C(=O)c2ccc(Br)cc2)cc1,-4.6,u,12.3%,-3.8%,u,15.9
COc1ccc(-c2nnc(SCCC(=O)O)n2-c2ccccc2)cc1,-4.0,7.7%,10.3%,x,11.9%,6.4
Cc1cc(C)cc(NC(=O)C(c2ccccc2)N2CCCC2)c1 (centres undefined),12.5,1.2%,8.6%,-6.8%,-18.7%,-2.0
CN(CC(=O)Nc1ccc(F)cc1)C(=O)C1CC(=O)N(Cc2ccccc2)C1 (centres undefined),-6.4,-0.1%,-1.0%,25.6%,0.1%,-2.6
O=C(O)c1ccc(NC(=O)c2ccc(COc3ccccc3)o2)cc1,55.2,3.1%,4.6%,51.8%,12.8%,17.0
O=C(NOCc1ccccc1)c1ccc([N+](=O)[O-])cc1,x,x,x,320.4%,210.4%,x
CC(=O)OC[C@]12CCC(C)=C[C@H]1O[C@@H]1[C@H](O)[C@@H](OC(C)=O)[C@@]2(C)[C@]12CO2,-28.1,-103.3%,0.0%,u,0.0033µM*,-10.7
Cc1cc(/C=C2\SC(=S)NC2=O)c(C)n1C,-6.9,-105.7%,-18.1%,16.3%,7.3%,-3.3
CC(Sc1nc(-c2ccccc2)cc(C(F)(F)F)n1)C(=O)N1CCOCC1 (centres undefined),-6.0,13.3%,-3.5%,1.65µM*,u,-4.7

# Compound activity: PubChem, National Center for Advancing Translational Sciences (NCATS)
